Assay outcomes: PubChem, The Scripps Research Institute Molecular Screening Center
FBW7 act: activators of human E3 ligase FBW7; AID 1259310; AlphaScreen FBW7–phospho-cyclin E peptide binding, activator screen; normalized activity (activation), % at 26.1 µM; actives 0.13% (n = 650,000); in the data active = normalized activity above about 1.9%;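 note: purified mutant Fbw7 with reduced substrate affinity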
MITF primary: blocks human microphthalmia-associated transcription factor; O75030; AlphaScreen MITF homodimerization, bead proximity signal; inhibition, % at 2.6 µM; actives 0.91% (n = 650,000); in the data active = inhibition above about 50%;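 note: 0% = vehicle wells with protein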
Target sequence (O75030 whole entry, looked up): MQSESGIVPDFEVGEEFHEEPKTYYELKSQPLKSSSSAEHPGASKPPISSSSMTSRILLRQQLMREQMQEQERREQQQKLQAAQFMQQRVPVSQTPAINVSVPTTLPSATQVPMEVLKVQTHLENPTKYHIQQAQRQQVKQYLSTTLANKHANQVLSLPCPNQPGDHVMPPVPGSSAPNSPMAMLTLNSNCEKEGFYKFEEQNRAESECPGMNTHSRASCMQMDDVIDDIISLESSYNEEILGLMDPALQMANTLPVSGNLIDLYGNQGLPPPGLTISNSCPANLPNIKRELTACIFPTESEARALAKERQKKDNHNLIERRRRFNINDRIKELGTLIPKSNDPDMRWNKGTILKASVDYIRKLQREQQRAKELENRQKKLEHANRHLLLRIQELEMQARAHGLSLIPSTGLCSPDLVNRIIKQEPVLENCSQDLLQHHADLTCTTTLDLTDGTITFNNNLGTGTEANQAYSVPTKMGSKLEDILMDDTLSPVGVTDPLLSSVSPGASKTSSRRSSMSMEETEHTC
GPR151 ag: activates the human receptor GPR151. Q8TDV0. PathHunter beta-arrestin GPR151 cells, luminescence. activation, % at 11.2 µM. actives 1% (n = 650,000). AID 1508602; in the data active = activation above about 4.9%;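 note: 0% = median of compound wells and 100% = cells with positive control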
TEAD-YAP block: TEAD-YAP interaction inhibition. HEK-TIYL cells, TEAD-Gal4/YAP UAS-luciferase luminescence. inhibition, % at 9.12 µM. actives 1.4% (n = 640,000). AID 1259422; in the data active = inhibition above about 32%;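 note: 0% = median of test compound wells and 100% = reference inhibitor wells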
* hit, by the source's call; x = no result shown; ! = a repeat was not active. The list is not random: actives were taken first. Their share in the collection is about 3.5%.

SMILES | FBW7 act | MITF primary | GPR151 ag | TEAD-YAP block
c1ccc2c3c(c(CN4CCOCC4)cc2c1)COC3 | 0 | -5 | 1 | -1
CCOC(=O)C1CN(c2ccc([N+](=O)[O-])cc2[N+](=O)[O-])C1 | 0 | -10 | 1 | 55*
C#CC(O)C1CC2C=C(C)C1C2 (configuration not stated) | 1 | 23 | 1 | -5
CCCNc1nc(Nc2ccccn2)nc2c1ncn2-c1ccccc1 | 0 | 6 | -1 | 22
CCOC(=O)C1=C(C)NC(=O)NC1c1ccc(C2NC(=O)NC(C)=C2C(=O)OCC)cc1 (configuration not stated) | 0 | 9 | 2 | 4
COc1ccccc1CN1CCN2C(=O)[C@H]3CCCN3C(=O)[C@H]2C1 | 0 | 9 | -1 | -8
COc1ccccc1-n1c(-c2ccccc2)cn2c3c(=O)n(C)c(=O)n(C)c3nc12 | 0 | -10 | 0 | 15
COc1ccccc1N1CCN(Cc2cc(Cl)c(O)c3ncccc23)CC1 | 0 | 74* | -1 | 82*
CCCCNC(=O)c1cc(-c2cccc(O)c2)on1 | 0 | 9 | 0 | 36*
O=C(N/N=C\c1cc(Br)ccc1O)c1ccccn1 | -1 | 58* | 2 | -23
COc1ccc(C2CC(=O)C3=C(C2)NC(=O)CC3c2cccc(C)c2)cc1 (configuration not stated) | 0 | -16 | 0 | 1
CC1=C(C(=O)Nc2ccc(C)cn2)C(c2ccsc2)C2=C(CC(C)(C)CC2=O)N1 (configuration not stated) | 0 | -17 | 0 | 55*
O=C(/C=C/c1ccccc1)NCCCn1ccnc1 | 0 | -26 | -1 | -6
Cc1ncn(-c2ccc(Nc3nccc(-c4ccc(C#N)c(N5CCCC5)c4)n3)cc2)n1 | 0 | 20 | -1 | 30
C[n+]1c2cc(N)ccc2cc2ccc(N)cc21 | 0 | 52*! | 0 | -1
CC(C)N(CCNc1nc(Nc2ccc(-n3ccnc3)cc2)nc2c1ncn2C(C)C)C(C)C | 1 | 5 | -1 | 60*
CC1CN2c3ccccc3C(C)(C)C2(/C=C/c2ccc(N(C)C)cc2)NC1=O (configuration not stated) | -1 | 33 | 1 | 39*
Cc1nc(C)n(-c2ccc(Nc3nccc(-c4cncc(N5CCOCC5)c4)n3)cc2)n1 | 0 | 16 | 2 | 31
CS(=O)(=O)c1ncc(Cl)c(C(=O)C(C#N)c2nc3ccccc3s2)n1 (configuration not stated) | 0 | 4 | 0 | 74*
CCN(CC)c1ccc(Nc2ncnc3ccc(Br)cc23)cc1 | 0 | 4 | 0 | 7
COc1ccc(CCNc2nc(NCCCN3CCCC3=O)nc3c2ncn3-c2ccsc2)cc1 | 0 | 16 | -2 | 7
Cn1cccc1/C=C1\CS/C(=C\c2cccn2C)C1=O | -1 | 68* | 1 | -11
CC(C)N(CCNC(=O)c1cccc(-c2ccccc2)c1)C(C)C | 1 | 25 | -1 | 2
COc1cc(C(=O)Nc2ccccc2-c2nc3ccccc3s2)cc(OC)c1OC | 0 | -3 | -1 | 53*
COc1ccc(Cn2c(=O)[nH]c3c(C(N)=O)nc(-c4cccc(C)c4)nc32)cc1 | 0 | 0 | 0 | 7
SMILES | FBW7 act | MITF primary | GPR151 ag | TEAD-YAP block
Cc1cccc(-c2nnc(SCC(=O)Nc3cc(Cl)ccc3O)o2)c1 | 0 | 17 | -4 | -39
CC(C)(C)OC(=O)N/N=C/c1cccc(O)c1 | 0 | 3 | -4 | 84*
CNC(=O)/C(C#N)=C/c1ccc(-c2ccc(C(=O)OC)cc2)o1 | 0 | 16 | -1 | -5
COc1ccc(C(CC(=O)Nc2cccc([N+](=O)[O-])c2)N2Cc3ccccc3C2=O)cc1 (configuration not stated) | 0 | 3 | -1 | -3
Brc1ccc2ncnc(NCc3ccccc3)c2c1 | 0 | -5 | 0 | 60*
CCOc1ccccc1N/C(SCc1ccccc1Cl)=C(/C#N)C(=O)NCCc1ccc(OC)c(OC)c1 | 0 | 9 | 2 | 6
Cc1cccc(C2CC(=O)Nc3cc4c(cc32)OCCO4)c1 (configuration not stated) | 1 | 19 | 0 | 40*
O=C(Nc1cnn(-c2ccc(C(=O)NC3CCc4ccccc43)cc2)c1)c1ccoc1 (configuration not stated) | 1 | 13 | -1 | 56*
C[n+]1c2cc(N)ccc2cc2ccc(N)cc21 (tested in a mixture with another compound) | 0 | 57* | -3 | -14
CNC[C@H](O)c1ccc(O)c(O)c1 | 0 | 56*! | 0 | -11
